Our source for the growth values is PubChem BioAssay (NCI).

Test systems include T-47D breast; BT-549 breast; MDA-MB-435 melanoma; SW-620 colon; MCF7 breast; HCT-116 colon; HCC-2998 colon; KM12 colon.
Common to all, as to assay: NCI-60 one-dose screen, 48 h (100 = growth as untreated, 0 = no growth, -100 = all killed)
Holding throughout (conditions): 10 µM unless noted

The panel holds about 83,000 compounds, 20% with a hit somewhere; the sample as a whole holds those more often.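 Single-concentration screen, 48 h exposure, 96-well plates. Endpoint: percent growth. Below 10 = active.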 Values without a mark were called inactive. Calls of active or inactive are those of the source.

For `CC(=O)OCC(=O)O[C@@H]1C[C@]2(C(C)C)O[C@@]1(C)[C@@H]1CC[C@@H](C)[C@H]1[C@@H]2OC(=O)/C=C/c1ccccc1`, the growth with T-47D breast was 48.6%; with BT-549 breast it was 2.51% (active); in the experiment with MDA-MB-435 melanoma it was 95%; with SW-620 colon, 104%; in the experiment on MCF7 breast it was 77.8%; with HCT-116 colon, 81.5%. Moreover, the growth is 101% with HCC-2998 colon and 90.2% with KM12 colon.

As for `CC1=NN(c2cccc(Cl)c2)C(=O)/C1=C\C=C\c1ccccc1`, the growth is 36.7% in the experiment on T-47D breast; 78.4% in the experiment on BT-549 breast; 13.6% in the experiment on MDA-MB-435 melanoma; 1.26% (active) in the experiment with SW-620 colon; 10.9% in the experiment on MCF7 breast; -89.2% (active) in the experiment with HCT-116 colon. In addition, the growth in the experiment on HCC-2998 colon was 30.9%; in the experiment on KM12 colon, 16.1%.

Take `COc1ccc(C(=O)C2OC3=C(C(=O)CC(C)(C)C3)C2c2cccc(Oc3ccccc3)c2)cc1` (stereo not given): the growth in the experiment with T-47D breast was 76%; in the experiment on BT-549 breast, 92.1%; with MDA-MB-435 melanoma it was 90.8%; with SW-620 colon, 93.6%; in the experiment on MCF7 breast it was 89.3%; in the experiment on HCT-116 colon, 84.6%. For the same molecule, the growth in the experiment with HCC-2998 colon is 113%; in the experiment on KM12 colon, 94.6%.

As to `COc1cc(C)cc(-c2c(-c3cc(N4CC(O)C4)nc(-c4cccnc4)n3)cnn2C)c1`, the growth in the experiment with T-47D breast was 62.6%; with BT-549 breast it was 89.7%; in the experiment on MDA-MB-435 melanoma, 92%; with SW-620 colon, 101%; in the experiment on MCF7 breast, 87.6%; in the experiment with HCT-116 colon, 96.1%. Besides, the growth with HCC-2998 colon is 92.8%; with KM12 colon, 84.7%.

As to `CCOC(=O)c1c(Nc2nc3ccccc3s2)sc2c1CCC(=O)C2`, the growth was 37% with T-47D breast; 13.5% in the experiment on BT-549 breast; 82.6% with MDA-MB-435 melanoma; 19.4% in the experiment with SW-620 colon; 39.3% with MCF7 breast; 11.4% with HCT-116 colon. In addition, the results for the growth in the experiment on HCC-2998 colon and with KM12 colon were 104% and 47.7%, respectively.

For the molecule `C=C(c1ccc(OC)c(/C=C/C(=O)c2cc(OC)c(OC)c(OC)c2)c1)c1cc(OC)c(OC)c(OC)c1`, the growth in the experiment with T-47D breast is 17.2%; in the experiment on BT-549 breast, 1.8% (active); in the experiment with MDA-MB-435 melanoma, -28.1% (active); with SW-620 colon, -12.4% (active); in the experiment with MCF7 breast, 8.83% (active); in the experiment on HCT-116 colon, -62.4% (active). The growth in the experiment with HCC-2998 colon was 11.4%; in the experiment with KM12 colon, -4.59% (active).

`CCOC(=O)C1=C(c2ccccc2)N=C2N(c3ccccc3)N=C(C(C)=O)N2C1c1ccc(Br)cc1` (stereo not given): the growth is 79.8% with T-47D breast; 98.3% in the experiment with BT-549 breast; 101% with MDA-MB-435 melanoma; 97% in the experiment on SW-620 colon; 89.2% with MCF7 breast; 84.7% in the experiment with HCT-116 colon. Further, the values for the growth with HCC-2998 colon and in the experiment with KM12 colon were 103% and 94.9%, respectively.

`CCOC(=O)c1c(N)sc2cc(O)ccc12`: the growth in the experiment on T-47D breast was 85.7%; with BT-549 breast, 93.3%; in the experiment with MDA-MB-435 melanoma, 107%; in the experiment on SW-620 colon it was 117%; in the experiment with MCF7 breast, 104%; in the experiment on HCT-116 colon, 98.5%. For the same molecule, the growth with HCC-2998 colon is 111%; with KM12 colon it was 89.1%.

For `OC1CSSC1Cn1cnc2c(Nc3ccc(F)c(Cl)c3)ncnc21` (stereo not given), the growth in the experiment on T-47D breast is 61.4%; with BT-549 breast, 119%; with MDA-MB-435 melanoma it was 63.8%; in the experiment on SW-620 colon, 104%; with MCF7 breast it was 45.7%; with HCT-116 colon it was 74.7%. For the same molecule, the growth is 96.4% in the experiment with HCC-2998 colon and 73.2% in the experiment with KM12 colon.

`COc1ccc(-c2cc(-c3ccc(Nc4nc(Nc5ccc(Cl)cc5)nc(Nc5ccc(Cl)cc5)n4)cc3)no2)cc1`: the growth in the experiment on T-47D breast was 70.7%; in the experiment with BT-549 breast it was 89.8%; in the experiment on MDA-MB-435 melanoma, 71.3%; with SW-620 colon it was 88.7%; in the experiment on MCF7 breast it was 60.6%; with HCT-116 colon it was 53.3%. Further, the growth was 11.4% with HCC-2998 colon and 82% with KM12 colon.

For the molecule `CC(C)(C)n1cc(-c2ccnc(NCCNS(=O)(=O)c3cccc4ccccc34)c2)c(-c2cccc(O)c2)n1`, the growth in the experiment with T-47D breast is 31.4%; in the experiment with BT-549 breast it was 60.5%; in the experiment on MDA-MB-435 melanoma, 78.6%; with SW-620 colon, 35.8%; in the experiment with MCF7 breast it was 49.4%; in the experiment with HCT-116 colon, 46.5%. Besides, the growth is 66.3% in the experiment on HCC-2998 colon and 57.5% with KM12 colon.

As for `Cc1ccc2c(n1)C[C@H](C(C)(C)O)CC[C@H]2C`, the growth in the experiment on T-47D breast was 96.5%; with BT-549 breast, 112%; in the experiment with MDA-MB-435 melanoma it was 102%; in the experiment on SW-620 colon it was 104%; with MCF7 breast it was 94.6%; in the experiment with HCT-116 colon it was 97.4%. Moreover, the growth in the experiment with HCC-2998 colon is 102%; with KM12 colon it was 109%.

On to `Nc1ncc(-c2ccc3ncnc(N4CCc5cc(F)c(Cl)cc54)c3c2)cn1`, for which the growth with T-47D breast is 8.79% (active); with BT-549 breast, 33.7%; in the experiment with MDA-MB-435 melanoma it was 55.8%; in the experiment on SW-620 colon, 66.4%; in the experiment on MCF7 breast, 24.3%; with HCT-116 colon, 46.9%. Also, the results for the growth in the experiment on HCC-2998 colon and in the experiment with KM12 colon were 61.5% and 58%, respectively.

Turning to `CCN1C(=O)N(CC)C2C1NC(=S)N2/N=C/C=C/c1cccs1` (stereo not given), the growth was 66.4% with T-47D breast; 24.1% in the experiment with BT-549 breast; -26.9% (active) with MDA-MB-435 melanoma; 25.5% in the experiment with SW-620 colon; 18.3% in the experiment on MCF7 breast; 15.1% with HCT-116 colon. The growth is 16.4% in the experiment with HCC-2998 colon and 18.5% with KM12 colon.

Consider `O=C1c2cccnc2C(=O)c2c1c(C(=O)OCCCN1CCOCC1)c1ccccn21`, for which the growth in the experiment with T-47D breast was 4.62% (active); in the experiment on BT-549 breast it was -38.7% (active); in the experiment with MDA-MB-435 melanoma it was -32.4% (active); in the experiment with SW-620 colon, -39.3% (active); in the experiment with MCF7 breast, -38.7% (active); in the experiment with HCT-116 colon, -49.6% (active). The growth with HCC-2998 colon is 7.61% (active); in the experiment with KM12 colon, 15.7%.
